High-throughput results from PubChem.
Sampled rows, rich in hits. Any-hit rate of the full collection: about 5.7%.
ATXN2 expr inh: inhibitors of ATXN2 expression; actives 0.72% (n = 360,000); Potency, µM (highest dose often 57 µM), for the others: at the top dose activity change, negative = inhibition, most hits filed as inhibitors; HEK-293 ATXN2-luciferase reporter, luminescence, 24 h; note: potency is the fitted concentration of half-maximal effect; % is set by controls: 0 for no effect and ±100 for the full control effect; nearly all actives have a fitted effect of over 55% in size
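ATXN2-luciferase reporter cells (luciferase flanked by upstream and downstream ATXN2 gene portions) were treated 24 h at 37 °C with compounds at up to 57 uM. SteadyGlo luminescence gave expression; GF-AFC fluorescence gave viability.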
HepG2 viability: kills HepG2 cells in TGF-b inhibitor counter-screen | Potency, µM (highest dose often 46.1 µM), inactives show at the top dose activity change, negative = cytotoxicity, actives largely listed as cytotoxic | actives 0.76% (n = 410,000) | HepG2 CAGA-GFP viability, ATP luminescence, 18 h | AID 588856; note: potency is the fitted concentration of half-maximal effect
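HepG2 CAGA-GFP cells (1000/well, DMEM with 1% FBS) received compound, then TGF-beta at 500 pg/mL final, and were incubated 18 hours at 37 degrees C. Viability was read by CellTiter-Glo luminescence. Media-only wells were set as complete cell-killing and DMSO as no toxicity.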
IL1B secr inh: inhibitors of inflammasome signaling (IL-1 beta secretion) | THP-1 LPS/ATP IL-1B secretion, AlphaLISA, 16 h; active compounds read low | activity change, % at 57.5 µM | actives 4.7% (n = 360,000) | AID 743279; in the data active = activity change below about -50%; inconclusive = mostly about -30% to -49%; note: % is set by controls: 0 for no effect and ±100 for the full control effect
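Secreted IL-1B measured by AlphaLISA bead assay after 16 h compound exposure of THP-1 cells; compounds (final up to 57.5 uM) added 1 h before LPS (250 ng/mL) and ATP (1.25 mM) stimulation; lower signal means less secretion.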
ATXN viability: viability counter-screen for ATXN expression inhibitors. S2 cells (HEK-293 line with an ATXN2-luciferase reporter) viability, CellTiter-Fluor protease fluorescence, 24 h. Potency, µM (titrated, usually from 56.7 µM), usual class: cytotoxic. actives 0.49% (n = 400,000); note: potency is the fitted concentration of half-maximal effect; nearly all actives have a fitted effect of over 40% in size
TGFb SMAD3 inh: inhibitors of TGF-b signaling; HepG2 CAGA-GFP TGF-b/SMAD3 reporter, GFP fluorescence, 18 h; TGF-beta stimulated, 500 pg/mL final; Potency, µM (doses to about 46.1 µM), inactives show at the highest dose activity, negative = inhibition, actives largely listed as inhibitors; actives 1.2% (n = 410,000); AID 588855; note: potency is the fitted concentration of half-maximal effect; % is set by controls: 0 for no effect and ±100 for the full control effect; nearly all actives have a fitted effect of over 65% in size
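GFP signal (ex488/em500-530) from TGF-beta-stimulated HEPG2 CAGA-GFP cells, 500 pg/mL final, 18 h at 37 degrees C in DMEM plus 1% FBS, normalized to unstimulated and DMSO-stimulated controls.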
* = called active by the depositor; i = inactive; ? = inconclusive; nt = not tested or not shown. Unless noted, calls come from the whole dose curve; as a rule, active = well fitted curve in the direction sought with a large enough effect; inconclusive = small, poorly fitted or top-dose-only effect, or another doubt; inactive = no such curve, though single readings can be large; an effect the other way counts as inactive or inconclusive.

SMILES | ATXN2 expr inh | HepG2 viability | IL1B secr inh | ATXN viability | TGFb SMAD3 inh
O=C1C2=C(NC(=S)NC2c2ccc(Cl)cc2)NC(c2ccc(Cl)cc2)N1c1ccc(Cl)cc1 (stereo unspecified) | ? | -111.9% | -101.2* | ? | ?
C#CCOCCOCCOCCNc1nc(N2CCN(C(=O)CCCCCCCCCCNC(=O)[C@@H](CCSC)n3cc(CCO)nn3)CC2)nc(N2CCN(C(=O)CCCCCCCCCCNC(=O)[C@H](CO)n3cc(CCCCCN)nn3)CC2)n1 | 0.0% | -28.9% | -82.2* | ? | ?
CN(C)/[N+]([O-])=N/Oc1ccc([N+](=O)[O-])cc1[N+](=O)[O-] | nt | -90.3% | nt | nt | ?
COc1ccc(CN2CCCN(S(=O)(=O)c3ccc(Br)cc3)CC2)cc1 | ? | -23.6% | -70.8* | i | ?
CCc1nc2c(OCCC3CCCCC3)cccn2c1N(C=O)Cc1ccc(OC)cc1 | ? | 20µM* | -21.9 | i | ?
COc1ccc(OC)c(C2c3c(-c4ccc(Br)cc4)n[nH]c3C(=O)N2c2ccc(Cl)cc2)c1 (stereo unspecified) | ? | 11.2µM* | nt | nt | 3.98µM*
COc1ccc(-n2ncc3c(NCCCOC(C)C)ncnc32)cc1 | 20.7% | -14.8% | nt | i | 0.2%
COc1ccc(S(=O)(=O)N2CCCCC2)cc1NC(=O)CSc1ncnc2ccccc12 | 18.8% | 2.5% | -62.3* | ? | -19.4%
CN(C)CCSc1nc(-c2ccccc2)nc2c1CCCC2 | -19.8% | -23.0% | -71.5* | i | 6.9%
COc1cccc(CN2CCCC(C(=O)c3ccc4c(c3)OCO4)C2)c1O (stereo unspecified) | 1.8% | -30.2% | -23.9 | ? | -25.3%
O=Nc1ccc(/C=C/c2ccnc3ccccc23)cc1 | nt | -26.5% | nt | nt | -6.3%
O=C(O)c1cc(Nc2cc(Cl)c3nonc3c2[N+](=O)[O-])ccc1O | nt | -12.1% | -11.1 | 11.2µM* | -25.7%
CC(C)N(C(=O)[C@H]1C[C@H](CC(=O)NCCC2=CCCCC2)C(=O)N2CCc3c([nH]c4cc(-c5ccco5)ccc34)[C@]12C)C(C)C | ? | -4.3% | -68.7* | ? | ?
COc1cccc(/C=N/Nc2ncnc3c2ncn3Cc2ccccc2)c1O | ? | -35.0% | -52.1* | i | ?
Cc1ccc2nc3n(c(=O)c2c1)-c1cc2ccccc2cc1C(=O)NC3Cc1ccc(O)cc1 (stereo unspecified) | ? | -1.6% | 27.9 | ? | ?
CCN1CCN(CCNC(=O)CCCCCn2c(=O)[nH]c3cc(C(=O)OC)ccc3c2=O)CC1 | 2.4% | -1.4% | 10.7 | i | 26.5%
Cc1ccc(N2C(=O)c3[nH]nc(-c4ccc(Cl)cc4)c3C2c2ccc(F)cc2)cc1 (stereo unspecified) | ? | 11.2µM* | nt | nt | ?
CCCOc1ccc(Br)cc1CSC(=N)N | ? | -58.5% | -85.6* | i | ?
COc1cccc(C2CC3(CC(C)(C)NC(=S)N3)Oc3cc(O)ccc32)c1 (stereo unspecified) | -8.9% | -2.8% | 0.0 | i | -0.9%
CCCC(=O)N1c2nc(C(C)C)nn2C2(CCCCC2)[C@@H]2CCCC[C@@H]21 | nt | -18.9% | nt | nt | ?
COc1ccc(OC)c(CN2CCOc3ccc(C(O)c4cccnc4)cc3C2)c1 (stereo unspecified) | nt | nt | nt | i | nt
COc1ccc(-c2cc(=S)ss2)cc1 | -4.1% | nt | nt | i | nt
O=C(Nc1ncc([N+](=O)[O-])s1)c1ccccc1Br | nt | -30.6% | 24.6 | ? | ?
O=C(NCc1ccccc1F)c1cc2ccccn2n1 | 19.9% | -6.0% | nt | i | 20.9%
CC(C)(C)c1ccc(C(=O)C[n+]2cc(Br)cc(Br)c2)cc1 | nt | -5.2% | nt | nt | 5.0%
SMILES | ATXN2 expr inh | HepG2 viability | IL1B secr inh | ATXN viability | TGFb SMAD3 inh
C#CCN(C[C@@H]1[C@@H](OC(=O)NCc2ccco2)[C@@H](OC(=O)NCc2ccco2)CN(C(=O)OC(C)C)N1C(=O)OC(C)C)S(=O)(=O)c1ccc(C)cc1 | -18.0% | -1.5% | -98.3* | ? | ?
CCN(CC(=O)NC(=O)NC1CCCCC1)Cc1nc2ccccc2c(=O)[nH]1 | 1.7% | -7.1% | -4.7 | i | -13.1%
CCCNC(=O)c1c(N)n(-c2cccc(OC)c2)c2nc3ccccc3nc12 | ? | -30.4% | -70.9* | nt | ?
COC(=O)CSc1n[nH]c(-c2cccnc2)n1 | -8.1% | 3.0% | 18.4 | i | -8.0%
CC(C)(C)n1ncc2c(=O)n(Cc3c(F)ccc(Cl)c3Cl)cnc21 | nt | -4.6% | nt | nt | 7.0%
COc1cc(NC(=O)CCS(=O)(=O)c2nc(-c3cccs3)cc(C(F)(F)F)n2)cc(OC)c1OC | nt | 11.2µM* | nt | nt | 12.6µM*
O=C(CCC(=O)Nc1ccc(Cl)cc1Cl)N/N=C/c1ccc([N+](=O)[O-])o1 | ? | 15.8µM* | -77.1* | ? | 11.2µM*
COc1cccc(CC(=O)NCC2Cc3cc(Cl)cc(-c4ncccn4)c3O2)c1 (stereo unspecified) | nt | nt | nt | i | nt
COc1cccc(/C=N/NC(=S)NC2CC3CC2C2C=CCC32)c1O (stereo unspecified) | -22.2% | -18.7% | nt | i | -4.2%
CCOC(=O)c1cc(S(=O)(=O)N2CCN(c3cc(Cl)ccc3C)CC2)[nH]n1 | -18.0% | -38.6% | nt | i | ?
Cc1cccn2c(=O)c3cc(C(=O)NC(C)c4ccccc4)c(=N)n(CCCn4ccnc4)c3nc12 (stereo unspecified) | -17.3% | -19.5% | -83.5* | i | -17.8%
COc1cc(-c2nc3ccc4ccccc4c3c3c2CCC3)cc(OC)c1O | ? | -98.0% | -4.2 | ? | 11.2µM*
COc1ccc(C(=O)Nc2ccc(C3(C#N)CCCC3)cc2)cc1 | -8.5% | 0.0% | -14.3 | i | -19.5%
C=C(NC(=O)C(=C)NC(=O)c1csc(C2=NC3c4csc(n4)C4NC(=O)c5csc(n5)C(C(C)(O)C(C)O)NC(=O)C5CSC(=N5)/C(=C/C)NC(=O)C(C(C)O)NC(=O)c5csc(n5)C3(CC2)NC(=O)C(C)NC(=O)C(=C)NC(=O)C(=C)NC(=O)C(C(C)C)NC2C=Cc3c(C(C)O)cc(nc3C2O)C(=O)OC4C)n1)C(N)=O (stereo unspecified) | ? | -0.3% | -67.2* | 2.67µM* | 8.91µM*
Cc1nnc(NC(=O)C2CC(=O)N(c3ccc4c(c3)OCCO4)C2)s1 (stereo unspecified) | 6.6% | -15.2% | -6.0 | i | 5.3%
Cc1cc(C)cc(-n2ccnc2SCC(=O)Nc2cccc3ccccc23)c1 | -29.4% | -22.4% | nt | i | ?
CN(C)c1cc2c3ccccc3ccc2c2ccccc12 | nt | -45.2% | nt | nt | -18.1%
CN(NS(=O)(=O)c1ccc(Br)cc1)c1nc(C(F)(F)F)nc2ccccc12 | ? | -42.9% | -55.1* | i | ?
COc1ccc2sc(-c3ccc(SC)cc3)c(-c3ccc(O)cc3)c2c1 | 22.4µM* | 12.6µM* | -6.7 | ? | ?
COc1ccc(CNC(=O)c2cnn(-c3ccc(OC)cc3)c2C2CCN(C(=O)OC(C)(C)C)CC2)cc1 | nt | -6.9% | nt | nt | 11.2µM*
